Assay results as given in the supplement of paper PMC10042075.
Where a name gives a salt, the structure may show the parent alone.

Tested on: LASCPC-01
Assay: cell viability relative to DMSO control (fraction); higher = less growth inhibition (more viable cells)
Conditions: 2 µM; 72 h
Experimental: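 High-throughput single-dose screen in the LASCPC-01 NEPC cell line in 384-well plates. Cells were treated with each compound at 2 µM for 72 h, and viability was read by CellTiter-Glo luminescence. Values are normalised to the DMSO control (compound/DMSO) from three replicates; only the 5-HT-related subset of the 7315-compound library is given.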

Row | Compound | cell viability
1 | CC(N)Cc1cccc(C(F)(F)F)c1 (single isomer, unassigned; (+)) [(+)-Norfenfluramine hydrochloride] | 1.09
